According to PubChem BioAssay (EPA / NIEHS):
Where “and” joins values, the source holds several entries; their conditions need not be identical. Identical values can stand only once. Some compounds were tested as several samples or in several runs, with calls that do not always agree. Calls of active or inactive are those of the source. How the source made its calls: active means hit-call score of the fitted dose curve at least 0.9, where 1 is the maximum; inactive means score below 0.9.

read-out: Thrombomodulin, THBD (gene 7056); assay: BSK_LPS_Thrombomodulin: BioMAP Diversity Plus: LPS Assay for Thrombomodulin Biomarker Activity (AID 2284296); details: primary human HUVEC with PBMC
Method: BSK_LPS is a cell-based, multiplexed-readout assay that uses umbilical vein endothelium and peripheral blood mononuclear cells, a human vascular primary cell co-culture, with measurements taken at 24 hours after chemical dosing in a 96-well plate.BSK_LPS_Thrombomodulin is an assay component measured in the BSK_LPS assay. It measures Thrombomodulin antibody related to regulation of gene expression using ELISA technology.Data from the assay component BSK_LPS_Thrombodulin was analyzed at the endpoint, BSK_LPS_Thrombomodulin, in the positive analysis fitting direction relative to DMSO as the negative control and baseline of activity. Using a type of binding reporter, gain or loss-of-signal activity can be used to understand protein changes. To generalize the intended target to other relatable targets, this assay endpoint is annotated to the 'gpcr' intended target family, where the subfamily is 'rhodopsin-like receptor'.
The levels of cell surface (or secreted, indicated by the prefix "s") biomarker endpoints were measured by ELISA. Overt cytotoxicity to cells in confluent adherent cultures (all systems other than the BT system) was assessed by measuring total protein levels using sulforhodamine B (SRB) staining in parallel cultures at the time of biomarker measurements, indicated as SRB endpoints. For proliferation assays for adherent cell types, individual cell types are cultured at sub-confluence and relative cell numbers quantified by SRB staining at time points optimized for each system (48 h: 3C and CASM3C systems; 72 h: BT and HDF3CGF systems; 96 h: SAg system). SRB was performed by staining cells with 0.1% SRB after fixation with 10% TCA and reading wells at 560 nm.Viability and proliferation of PBMC (T cells) was quantified by Alamar Blue reduction for the SAg and BT systems. For PBMC viability (referred to as PBMC Cytotoxicity within the assay endpoint names), cells were plated (75,000/well in a 96-well plate) and then chemical samples added for 1 h before addition of activators, SEB and TSST-1 (20 ng/mL final concentration each). Cells were incubated for 90 h. Then, Alamar Blue (20 uL/well) (Invitrogen, Cat DAL1100) was added for 6 h, and the plates were read with a fluorescence microplate reader at 546/580 nm (excitation/emission). For PBMC proliferation, cells were plated and activated as above but incubated for only 16 h prior to addition of Alamar Blue. Plates were read after 6 h.

AC50, active:
O=P(O)(O)CCC(F)(F)C(F)(F)C(F)(F)C(F)(F)C(F)(F)C(F)(F)F 0.219 µM
O=C(O)C(F)(F)OC(F)(F)C(F)(F)OC(F)(F)C(F)(F)OC(F)(F)C(F)(F)C(F)(F)C(F)(F)F 45.8 µM and 44.1 µM
O=C(CC(=O)C(F)(F)C(F)(F)C(F)(F)F)c1cccs1 55.5 µM and 54.2 µM
O=C1NS(=O)(=O)c2ccccc21 1.09 µM
CCCCCCCCCCCC 35.4 µM
C=CC(=O)OCCC(F)(F)C(F)(F)C(F)(F)C(F)(F)C(F)(F)C(F)(F)C(F)(F)C(F)(F)F 2.94 µM

outcome, inactive:
O=P(O)(O)CCC(F)(F)C(F)(F)C(F)(F)C(F)(F)C(F)(F)C(F)(F)F
O=S(=O)(O)C(F)(F)C(F)(F)C(F)(F)C(F)(F)C(F)(F)C(F)(F)C(F)(F)C(F)(F)C(F)(F)C(F)(F)F
O=P(O)(O)CCC(F)(F)C(F)(F)C(F)(F)C(F)(F)C(F)(F)C(F)(F)C(F)(F)C(F)(F)F
O=C1NS(=O)(=O)c2ccccc21
CCCCCCCCCCCC
C=CC(=O)OCCC(F)(F)C(F)(F)C(F)(F)C(F)(F)C(F)(F)C(F)(F)C(F)(F)C(F)(F)F
Oc1c(Cl)cc(Cl)cc1Sc1cc(Cl)cc(Cl)c1O
CN(Cc1cnc2nc(N)nc(N)c2n1)c1ccc(C(=O)N[C@@H](CCC(=O)O)C(=O)O)cc1
Oc1ccc(Cc2ccccc2O)cc1
OCC(F)(F)C(F)(F)C(F)(F)C(F)(F)C(F)(F)C(F)(F)C(F)(F)C(F)(F)C(F)(F)C(F)(F)C(F)(F)F
O=C(O)CCC(F)(F)C(F)(F)C(F)(F)C(F)(F)C(F)(F)F
O=C(O)CCC(F)(F)C(F)(F)C(F)(F)C(F)(F)C(F)(F)C(F)(F)F
CN(CCO)S(=O)(=O)C(F)(F)C(F)(F)C(F)(F)C(F)(F)C(F)(F)C(F)(F)C(F)(F)C(F)(F)F
